Laboratory results from publication PMC4336329 (PLoS ONE, 2015).
About 14,000 (4.5%) of roughly 310,000 compounds showed an effect of 50% or more. The effect is printed as a negative number. The sample holds strong results, similar compounds and a random draw of the others, so the mix is not that of the screen.

Biological target: human ether-à-go-go-related gene (hERG) potassium channel (human, UniProt Q12809)
Assay: primary screen, population patch clamp on CHO cells stably expressing hERG; higher = less effect of the substance
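Further: peak tail current of the secondary pulse compared with the same well before compound.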

human ether-à-go-go-related gene (hERG) potassium channel, sequence (Q12809 whole entry, looked up): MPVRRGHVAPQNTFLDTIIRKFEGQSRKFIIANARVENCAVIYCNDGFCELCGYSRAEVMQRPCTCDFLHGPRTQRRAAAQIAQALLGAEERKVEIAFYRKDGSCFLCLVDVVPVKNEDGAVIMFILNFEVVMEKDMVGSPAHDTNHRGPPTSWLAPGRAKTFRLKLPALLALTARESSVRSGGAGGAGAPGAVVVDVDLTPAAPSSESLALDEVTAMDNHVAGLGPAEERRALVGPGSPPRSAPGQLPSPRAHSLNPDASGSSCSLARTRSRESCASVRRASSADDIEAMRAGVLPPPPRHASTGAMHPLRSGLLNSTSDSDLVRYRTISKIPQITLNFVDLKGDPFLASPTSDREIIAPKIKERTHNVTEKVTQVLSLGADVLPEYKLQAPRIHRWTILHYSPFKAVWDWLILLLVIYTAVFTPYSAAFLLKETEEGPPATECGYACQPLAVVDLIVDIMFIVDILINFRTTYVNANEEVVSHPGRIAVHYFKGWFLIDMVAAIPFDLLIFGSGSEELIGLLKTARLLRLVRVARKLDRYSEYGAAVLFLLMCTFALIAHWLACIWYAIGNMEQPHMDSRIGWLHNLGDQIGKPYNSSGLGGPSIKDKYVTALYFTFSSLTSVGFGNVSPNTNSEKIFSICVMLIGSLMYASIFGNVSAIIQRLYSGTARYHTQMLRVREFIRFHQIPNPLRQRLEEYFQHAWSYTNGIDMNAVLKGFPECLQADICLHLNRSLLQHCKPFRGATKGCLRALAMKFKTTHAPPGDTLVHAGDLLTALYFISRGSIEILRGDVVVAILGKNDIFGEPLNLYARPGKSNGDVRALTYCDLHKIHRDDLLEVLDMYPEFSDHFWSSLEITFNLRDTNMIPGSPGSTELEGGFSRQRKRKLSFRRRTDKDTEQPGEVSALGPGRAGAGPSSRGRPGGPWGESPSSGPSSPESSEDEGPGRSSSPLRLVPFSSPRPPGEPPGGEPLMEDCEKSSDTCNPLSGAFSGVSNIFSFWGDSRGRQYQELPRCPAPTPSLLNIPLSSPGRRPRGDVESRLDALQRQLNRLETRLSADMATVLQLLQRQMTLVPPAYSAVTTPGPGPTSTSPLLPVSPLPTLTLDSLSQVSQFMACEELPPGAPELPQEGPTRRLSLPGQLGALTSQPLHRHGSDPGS

Row | SMILES | hERG current change (%, negative = inhibition) at 10uM
1 | CCOC(=O)CNC(=O)N1CCCC(C(=O)c2cc(C)c(OC)c(C)c2)C1 (stereo not drawn) | 9.16%
2 | O=C(NCC1CCN(S(=O)(=O)c2ccccc2)CC1)Nc1ccc(F)cc1F | -4.47%
3 | Cc1[nH]c(C)c(S(=O)(=O)Nc2ccc(OC(F)(F)F)cc2)c1C(=O)N1CCCCC1 | -7.79%
4 | COc1ccc(C(=O)N2CCCN(C)CC2)c(OC)c1 | -5.24%
5 | CC(=O)c1ccc(S(=O)(=O)NCCC(=O)OCC(=O)N2CCCC2=O)cc1 | -7.6%
6 | COc1ccc([C@H]2CC(=O)C=C(c3cc(C(F)(F)F)cc(C(F)(F)F)c3)C2)cc1 | 4.42%
7 | COc1ccccc1C1N(c2cc(Cl)ccc2OC)C(=O)C2CCCN21 (stereo not drawn) | 1.23%
8 | COc1ccc(CC2(CO)CCN(Cc3ccc4nsnc4c3)CC2)cc1 | -58.9%
9 | Cc1ccc(S(=O)(=O)N2CCN(C(=O)CN3CCCC3)C2)cc1 | -6.28%
10 | Cc1cc(NC(=O)CSc2nc(-c3ccccc3)c(C#N)c(=O)[nH]2)no1 | -0.629%
11 | Cc1ccc(C(=O)Nc2nnc(Cc3ccccc3)s2)cc1 | 9.35%
12 | COc1cc([C@@H]2C[C@H]3CN(c4ccccc4)C(=O)[C@]34CCCN24)cc(OC)c1OC | -32%
13 | COc1ccc(OC)c(CN2CCN(S(=O)(=O)c3ccccc3)CC2)c1 | -79.2%
14 | CSCCC(NS(=O)(=O)c1ccc(C)cc1)C(=O)N1CCN(C(C)=O)CC1 (stereo not drawn) | 3.56%
15 | CC(C(=O)NCc1ccccc1Cl)n1cc([N+](=O)[O-])cn1 (stereo not drawn) | 4.65%
16 | CC(C)C[C@@H](CSc1ccc(Br)cc1)N1CCN(CC(C)C)CCC1=O | -68.6%
17 | c1ccc(OCCCc2nc(-c3ccccn3)no2)cc1 | -0.0161%
18 | COc1ccc(-c2nc3cccc(C)n3c2NCC2CCCO2)cc1O.Cl (stereo not drawn) | -5.6%
19 | CCC[N+](CC#Cc1ccccc1)(CCC)CC(=O)c1ccc(Cl)cc1 | -67.4%
20 | Cc1ccc(OCCCCn2c(CO)nc3ccccc32)cc1 | -14.6%
21 | CCOc1ccc(CN2CCNC(=O)C2CC(=O)NC2CCOCC2)cc1 (stereo not drawn) | -44.7%

Row | SMILES | hERG current change (%, negative = inhibition) at 10uM
22 | COc1ccc(CN2CCN(Cc3ccc4cc(F)ccc4n3)CC2CCO)c(C)c1C (stereo not drawn) | -63.7%
23 | CC(NCc1ccc2c(c1)OCO2)C(=O)NC1CCCc2ccccc21.O=C(O)C(=O)O (stereo not drawn) | -22.6%
24 | CC(C)C(C(=O)NC1CCCCC1)N(CC1CCCO1)C(=O)CNS(=O)(=O)c1ccc(F)cc1 (stereo not drawn) | -7.17%
25 | Cc1cccc2sc(N(CCCN(C)C)C(=O)CCS(=O)(=O)c3ccccc3)nc12 | -35%
26 | CC(C)Oc1cccc(C(=O)C2CCCN(C(=O)c3ccoc3)C2)c1 (stereo not drawn) | -14.7%
27 | O=C(Nc1c2c(nn1-c1ccc([N+](=O)[O-])cc1)CS(=O)(=O)C2)c1ccco1 | -64.7%
28 | O=C(c1nc2ccccn2c1CNCC1OCCc2ccccc21)N1CCOCC1 (stereo not drawn) | -0.852%
29 | CCOC(=O)C1CCCN(S(=O)(=O)c2ccc3c(c2)NC(=O)CO3)C1 (stereo not drawn) | -1.47%
30 | CCOC(=O)N1CCN(C(=O)c2ccc(OC(C)=O)cc2)CC1 | 16%
31 | CC1Cc2ccccc2N1C(=S)NC(=O)C1(C)CC1(Cl)Cl (stereo not drawn) | 30.1%
32 | COC(=O)c1ccc(C(=O)OC)c(NC(=S)N2CCN(c3ccc(F)cc3)CC2)c1 | -24%
33 | O=C(CSc1nc(-c2ccccc2)cs1)N1CCN(C(=O)c2ccco2)CC1 | -60.6%
34 | Cc1ccc(C(=O)Nc2ccc(N3CCN(C(=O)c4cccs4)CC3)cc2)c(Cl)c1 | -5.13%
35 | COc1ccc(NC(=S)N(CCCN2CCOCC2)C(C)c2cc3cccc(OC)c3o2)cc1 (stereo not drawn) | -35.5%
36 | Cl.O=C1CC(=C(c2ccccc2)c2ccccc2)C(=O)N1CCCCN1CCN(c2cccc(Cl)c2)CC1 | -46%
37 | CCOC(=O)c1sc(=NC(=O)c2ccc(OC(C)C)cc2)n(C)c1C | 10.8%
38 | CC1(C)Cc2cccc(OCC(=O)N3CCN(S(=O)(=O)c4ccc(F)cc4)CC3)c2O1 | -21.6%
39 | COc1ccc(N(CC(=O)NCc2ccc3c(c2)OCO3)C(=O)c2csnn2)cc1 | -13.6%
40 | COCCN1CC(=O)N2C(c3cccc(OC)c3)c3[nH]c4ccccc4c3C[C@H]2C1=O (stereo partly drawn) | -38.6%
41 | Cc1ccccc1NCN1C(=O)C2CCC(C)(C1=O)C2(C)C (stereo not drawn) | -0.978%
42 | CCOC(=O)N1CCC(N(CCN(C)C)C(=S)Nc2ccccc2OCC)CC1 | -8.05%

Row | SMILES | hERG current change (%, negative = inhibition) at 10uM
43 | COC(=O)C1=C(C)N(c2cccc(C(C)=O)c2)C(=O)C1 | 7.45%
44 | CS(=O)(=O)c1ccc(-c2cccc(NC(=O)COc3ccccc3)c2)nn1 | -3.45%
45 | CC(C)N(C(=O)Nc1ccc2nsnc2c1)C(C)C | 0.592%
46 | Cc1cc(C)c(OCCOCCN2CCN(C)CC2)c(Cl)c1.O=C(O)C(=O)O | -5.21%
47 | Cc1[nH]c2ccccc2c1/C=N\NC(=O)c1ccco1 | 11.1%
48 | C/C(=N/NC(=O)c1ccc(Br)o1)c1cccc(NC(=O)c2ccc(C)o2)c1 | -67.6%
49 | CCCN1CCN(C(c2cc3cc(OCC)ccc3[nH]c2=O)c2nnnn2C2CCCCC2)CC1 (stereo not drawn) | -46.4%
50 | CC1(C)NC(=O)N(CC(=O)N2CCN(c3ccc([N+](=O)[O-])cc3)CC2)C1=O | -66.1%
51 | CCOC(=O)c1c(-c2ccc(OC)cc2)oc2cc(Br)c(O)cc12 | 10.4%
52 | Nc1nonc1-n1nnc(C(=O)N/N=C/c2cccc(Cl)c2)c1CSc1ccc(Cl)cc1 | 23.9%
53 | CCOC(=O)c1ccc(Nc2ncnc3ccc(C)cc23)cc1 | 6.65%
54 | O=C(COc1ccc(Cl)cc1)Nc1ccc(CN2CCOCC2)cc1 | -39.6%
55 | O=C(CN(Cc1ccc(Cl)cc1)C(=O)CN1C(=O)COc2ccccc21)NC1CCCC1 | 15%
56 | COc1ccc(C(=O)Nc2ccc(Nc3ccccc3)cc2)cc1[N+](=O)[O-] | -37%
57 | CC1(C)SC(=S)N(/N=C/c2cccnc2)C1N(O)C(=O)Nc1ccccc1 (stereo not drawn) | -5.91%
58 | O=C(O)COc1ccc(Br)cc1/C=N\Nc1ccccn1 | 15.2%
59 | O=C(Nc1ccccc1-c1nc2ccccc2s1)C1=COCCO1 | 0.377%
60 | O=c1c2ccccc2nc(/C=C/c2ccc(Br)cc2)n1CCO | 2.81%
61 | CN1CCN(C(=O)c2cnn(-c3ccccc3)c2NC(=O)c2ccc(Br)cc2)CC1 | -81.4%
62 | COc1cccc(N2CCc3c(C)nc4ccc(Cl)cc4c32)c1 | -72.9%
63 | CCN(CC)CCN(CC(=O)N(C1CCCCC1)C1CCCCC1)C(=O)c1ccco1.O=C(O)C(=O)O | 23.2%

Row | SMILES | hERG current change (%, negative = inhibition) at 10uM
64 | COc1ccc(C2CC(=O)c3cc(OC)c(OC)cc32)cc1OC (stereo not drawn) | 20.7%
65 | COc1ccc(C(=O)Nc2ccc(NC(=O)c3cccs3)cc2)cc1[N+](=O)[O-] | 5.49%
66 | C/C(=N/NC(=O)CNC(=O)c1ccco1)c1ccc(Cl)cc1 | -1.47%
67 | N#Cc1c(Nc2cccc(F)c2)sc2c(O)cc(=O)[nH]c12 | 27.3%
68 | CN(C)[C@@H]1CCC[C@H]1OC(=O)C(c1ccccc1)c1ccccc1 | -65.2%
69 | O=C(C1CCOCC1)N1CCCC(N2CCN(c3ccc(F)cc3)CC2)C1 (stereo not drawn) | -3.64%
70 | CCCCN1C[C@H](C)[C@@H](CC(=O)NCc2ccccc2)C1=O | -10.5%
71 | COc1ccc(C(CNC(=O)c2ccc(C)c(S(=O)(=O)Nc3ccccc3OC)c2)N2CCCC2)cc1 (stereo not drawn) | -66.2%
72 | Cc1ccc(OCC(O)Cn2c(=N)n(CCN3CCOCC3)c3ccccc32)cc1.Cl (stereo not drawn) | -43.6%
73 | CCOC(=O)C1=NN(C(=O)Cc2ccccc2)C(O)(C(C)(C)C)C1 (stereo not drawn) | 9.74%
74 | CCCn1c(=O)c2sccc2n2c(CCCC(=O)NCc3cccnc3)nnc12 | 19.2%
75 | CN(C)CCCN(C(=O)c1ccco1)c1nc2c(F)cccc2s1.Cl | -73.2%
76 | COCCn1c(SCCN2CCCCC2)nc2ccccc2c1=O | -78.4%
77 | O=C(C1CCN(C2CCN(Cc3ccc4cc(F)ccc4n3)CC2)CC1)N1CCCC1 | -77.3%
78 | CCCn1c(N)nc2ccccc21 | 8.05%
79 | Cc1ccc(NCc2nnc(SCC(=O)N3CCCCC3)n2CC2CCCO2)c(C)c1 (stereo not drawn) | -5.62%
80 | O=C(CSc1nc(-c2ccco2)cc(C(F)(F)F)n1)N1CCN(Cc2ccccc2)CC1 | -58.8%
81 | CC(=O)c1ccc(N2CCN(C(=O)CCC(=O)Nc3ccc4nc(N5CCN(C)CC5)cc(C)c4c3)CC2)cc1 | 20.3%
